# Sampled rows, rich in hits. Any-hit rate of the full collection: about 1.2%.
# GoLoco inh red: inhibitors of human Gai1-RGS12 GoLoco interaction (red fluorophore) | P63096 | Gai1:RGS12 GoLoco peptide FP, rhodamine, 10 min | Potency, µM (doses to about 61.6 µM), without a hit: top-dose activity, negative = inhibition, usual class: inhibitors | 0.44% of 230,000 active; active means well fitted inhibition curve with a large enough effect, not every such curve was filed as active; inactive means no such curve, though single readings can be large or run the other way; further: potency means the concentration at half of the fitted maximal effect; nearly all actives have a fitted effect of over 30% in size
# GCN5L2 inh: inhibitors of human GCN5L2 histone acetyltransferase; AID 504327; GCN5L2 HAT assay, ThioGlo1 CoA-SH fluorescence; 0.21% of 390,000 active; Potency, µM (highest dose often 58.9 µM), inactives show at the highest dose activity change, negative = inhibition, most hits filed as inhibitors; Q92830; further: potency means the concentration at half of the fitted maximal effect
#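 Preincubate 20nM GCN5L2 with compound 15 min, RT → add 50uM ThioGlo1 + 75uM H3(1-25) + 70uM acetyl-CoA → read fluorescence 0 and 20 min. Primary qHTS; fluorescent artifacts likely.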
# PI5P4Ka inh: blocks human PI5P4K alpha kinase activity | max response, % | AID 652105 | 1.2% of 330,000 active | P48426 | PI5P4Kalpha enzyme, ADP-Glo luminescence, 60 min; active compounds read low; active means max response of -50% or lower; inconclusive means between -30% and -50%; inactive means -30% or higher; further: value at the top dose of about 77 µM
#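 PI5P4Kalpha ADP-Glo assay; 5 microM ATP final; 60 min RT reaction; HEPES pH 7.4/EGTA/CHAPS, 5% DMSO; controls lacking substrate or enzyme; luminescent end-point.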
# PGK inhibitor: inhibitors of T. brucei phosphoglycerate kinase | AID 602233 | Potency, µM (top dose mostly 57.5 µM), inactives show at the highest dose activity change, negative = inhibition, most hits filed as inhibitors | P07378 | 0.043% of 380,000 active | PGK/GAPDH coupled, Kinase-Glo luminescence, 60 min; further: potency means the concentration at half of the fitted maximal effect; nearly all actives have a fitted effect of over 60% in size
# Target sequence (P07378 whole entry, looked up): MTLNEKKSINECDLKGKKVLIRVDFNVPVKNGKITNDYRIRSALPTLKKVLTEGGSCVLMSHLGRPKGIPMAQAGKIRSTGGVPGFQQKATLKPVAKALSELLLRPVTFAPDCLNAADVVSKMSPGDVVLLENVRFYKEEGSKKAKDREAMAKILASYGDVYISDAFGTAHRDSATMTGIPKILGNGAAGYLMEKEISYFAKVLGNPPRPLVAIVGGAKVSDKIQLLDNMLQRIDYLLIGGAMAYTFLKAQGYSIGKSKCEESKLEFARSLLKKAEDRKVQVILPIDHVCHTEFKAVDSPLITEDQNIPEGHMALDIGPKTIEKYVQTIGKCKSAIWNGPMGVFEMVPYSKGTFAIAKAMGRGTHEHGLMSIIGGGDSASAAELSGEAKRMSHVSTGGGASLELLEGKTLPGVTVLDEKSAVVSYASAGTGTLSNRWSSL
#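 Recombinant glycosomal PGK reaction used 1,3-bisphosphoglycerate generated in-well by GAPDH (100nM final) in 100mM TEA pH 7.6, 5mM MgCl2, 0.01% Tween-20. After 60 minutes at room temperature, ATP was read by Kinase-Glo Plus luminescence end-point.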
# PI4K2A block: inhibitors of human PI4K2A. Q9BTU6. purified PI4K2A, ADP-Glo luminescence, 1 h; active compounds read low. activity change, negative = inhibition, % at 76.9 µM. 0.13% of 420,000 active. AID 1346378; in the data active means activity change below about -50%; inconclusive means mostly about -30% to -49%;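 further: -100% = wells without enzyme as full effect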
#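 ADP-Glo luminescence measured ADP generated by PI4K2A enzyme (4 ug/mL before mixing) with 1.2 mM PI substrate (pre-mix) and 300 microM ATP (pre-mix). Tris pH7.5 buffer with MgCl2, Triton X-100; 1 h reaction at ambient temperature.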
# Pin1 inh: inhibitors of human Pin1 | Q13526 | Pin1 FP peptide displacement, HiFluor488, 10 min | Potency, µM (top dose mostly 115 µM), for the others: top-dose activity, negative = inhibition, most hits filed as inhibitors | 0.009% of 390,000 active; active means well fitted inhibition curve with a large enough effect in the polarisation, with a control signal flat, not every such curve was filed as active; inconclusive means small, poorly fitted or top-dose-only effect, or effect the other way, or a change in a side signal; inactive means no such curve, though single readings can be large or run the other way; the % refers to the polarisation; further: potency means the concentration at half of the fitted maximal effect
# ADP-Glo counter: counter-screen for PI5P4K inhibitors: ADP-Glo detection interference, no enzyme | shares compounds with PI5P4Ka inh | 1,100 tested, under 10 active | Potency, µM (series often up to 76.9 µM), for inactives: at the highest dose activity change, negative = inhibition, most hits filed as inhibitors | AID 743285 | ADP-Glo detection counter-screen, luciferase luminescence, no enzyme
# * = called active by the depositor; i = inactive; ? = inconclusive; · = not tested or not shown; ! = not active in a repeat. Unless noted, the call rests on the fitted dose curve; in most records, active means well fitted curve in the direction sought with a large enough effect; inconclusive means small, poorly fitted or top-dose-only effect, or another doubt; inactive means no such curve, though single readings can be large; an effect the other way counts as inactive or inconclusive. Unless noted, on the % scale 0 is the no-effect control and ±100 the full control effect.
SMILES,GoLoco inh red,GCN5L2 inh,PI5P4Ka inh,PGK inhibitor,PI4K2A block,Pin1 inh,ADP-Glo counter
Cc1nc(C)c(C(=O)N(c2ccccc2F)C(C(=O)NCC2CCCO2)c2ccccc2)s1 (stereo unspecified),·,0%,-8,6%,-1,-2%,·
NC(=O)c1ccsc1NC(=O)COC(=O)COc1ccccc1F,·,-4%,-26,-10%,4,-1%,·
C=CCn1c(SCC(=O)N2CC(=O)Nc3ccccc32)nc2scc(-c3cccs3)c2c1=O,25%,-11%,2,-2%,-10,45%,·
COc1ccc(-c2cc(=O)oc3cc(OC(=O)C4CCCCC4)c(Cl)cc23)cc1,-10%,?,-55*,-1%,0,-1%,-5%
O=C(Cc1cccs1)Nc1nnc(SCc2cccc3ccccc23)s1,103%,?,-53*,-5%,-9,13%,-1%
Cc1ccc(-c2cc(-c3coc4ccccc4c3=O)c3c(n2)-c2ccccc2OC3)cc1,·,-8%,·,-8%,1,?,·
COc1ccc(OC)c2[nH]c(=O)c(CCNC(=O)c3ccc(S(=O)(=O)N4CCCC4)cc3)cc12,4%,22%,?,i,-2,5%,·
O=C(CSc1nnc(-c2ccc(OC(F)F)cc2)o1)NC(=O)NCc1ccco1,10%,-16%,-54*,-9%,-10,33%,-3%
COCCNC(=O)c1cc(-c2ccccc2)sc1N,·,·,-63*,·,-3,·,-5%
CCn1c(=S)[nH]c2scc(-c3cccs3)c2c1=O,-8%,-5%,-53*,7%,-6,1%,3%
O=C(Nc1nc2ccccc2[nH]1)c1ccccc1F,3%,?,-12,8.9µM*,-80*,-1%,·
COc1ccc(CNC(=O)C/C(C)=N/NC(=O)COc2cccc(C)c2)cc1,1%,0%,3,7%,-3,-1%,·
Cc1cc(Br)cn2c(Cc3ccsc3)c(-c3ccco3)nc12,·,·,-90*,·,-26,·,-2%
CCOc1ccc(NC(=O)C2CCN(c3nc4ccccc4[nH]3)CC2)cc1,·,-11%,·,i,-1,6%,·
O=C(NCCc1ccccc1Cl)c1ccc2nc3ccccc3c(=O)n2c1,·,-1%,0,5%,3,11%,·
Cc1cccc(C)c1OCc1nnc(NC(=O)CSc2ccc(Cl)cc2)s1,9%,2%,2,i,-6,10%,·
COc1ccc(C(=O)NC(CCSC)C(=O)N2CCCCCC2)cc1 (stereo unspecified),·,8%,-76*,9%,-1,-3%,-1%
COc1ccccc1Cc1c(-c2ccco2)nc2c(C)cc(Br)cn12,·,·,-78*,·,?,·,-4%
CC(=O)Nc1ccc(NC(=S)Nc2ccc(Br)cc2)cc1,9%,0%,-75*,-2%,5,?,-3%
Cc1ccc([N+](=O)[O-])cc1NC(=O)CCSc1ccc(Cl)cc1,-16%,2%,-70*,-1%,6,-1%,-2%
COc1ccc(Cc2c(-c3ccco3)nc3ccc(Br)cn23)c(C)c1,·,·,-60*,·,?,·,-6%
CCOc1ccc(NC(=O)/C(C#N)=C/c2ccc(N3CCCC3)c(C)c2)cc1,110%,-3%,-8,-3%,-1,?,·
OCCCNc1cc(-c2ccnc(Nc3cccc(Cl)c3)n2)ccn1,3%,-14%,-51*,-8%,-5,-2%,5%
O=c1[nH]c(CN2CCC(c3nc4ccccc4s3)CC2)nc2sc3c(c12)CCC3,8%,-2%,·,·,·,·,·

# Bioassay records (PubChem)
